Results on seven molecules are retold here after PubChem BioAssay (NCI).

The panel holds about 83,000 compounds, 20% with a hit somewhere; the sample as a whole holds those more often.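 Growth was measured after 48 h exposure to one concentration of compound in 96-well plates. Values under 10 count as active.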 Unmarked numbers belong to inactive results. Active and inactive are the calls of the source.

Among the test systems are NCI-H23 lung; NCI-H226 lung; NCI-H322M lung; HOP-62 NSCLC; NCI-H460 lung; HOP-92 NSCLC; NCI-H522 lung; A549/ATCC NSCLC; 786-0 renal; COLO 205 colon; DU-145 prostate; K-562 leukemia; MALME-3M melanoma; MDA-MB-231 breast; RXF 393 renal; SF-268 CNS; SF-295 CNS; SF-539 CNS; UACC-257 melanoma; M14 melanoma.
What all share (assay): NCI-60 one-dose screen, 48 h (100 = growth as untreated, 0 = no growth, -100 = all killed)
Common to all, as to conditions: 10 µM unless noted

For the molecule `Nc1nc(N)c2c(n1)NC(c1cccc(Nc3ccnc4cc(C(F)(F)F)ccc34)c1)CC(c1ccc(Cl)cc1)=N2` (stereo not given), the growth in the experiment with NCI-H23 lung was 64.7%; in the experiment on NCI-H226 lung it was 82.7%; with NCI-H322M lung it was 89.3%; in the experiment with HOP-62 NSCLC it was 52%; in the experiment on NCI-H460 lung it was 20.4%; in the experiment on HOP-92 NSCLC it was 34.5%. The growth with NCI-H522 lung is 32.6%; with A549/ATCC NSCLC, 40.8%; in the experiment on 786-0 renal it was 68.9%; with COLO 205 colon, 29.5%; in the experiment on DU-145 prostate, 69.5%; in the experiment on K-562 leukemia it was 10.5%. In addition, the growth in the experiment with MALME-3M melanoma was 50.8%; with MDA-MB-231 breast, 54.4%; with RXF 393 renal it was 37.6%; in the experiment on SF-268 CNS, 55.2%; in the experiment with SF-295 CNS it was 48.4%; with SF-539 CNS, 80.8%. In addition, the growth with UACC-257 melanoma was 87.3%; in the experiment on M14 melanoma it was 29.7%.
Turning to `CCN1C(=O)N(CC)C2C1NC(=S)N2/N=C/C=C/c1ccccc1` (stereo not given), the growth is 21.4% in the experiment on NCI-H23 lung; -10.1% (active) in the experiment with NCI-H226 lung; 46.1% in the experiment with NCI-H322M lung; 29.3% with HOP-62 NSCLC; 5.19% (active) with NCI-H460 lung; 27.8% in the experiment on HOP-92 NSCLC. The growth is -2.87% (active) in the experiment on NCI-H522 lung; 16.9% in the experiment with A549/ATCC NSCLC; 25.6% with 786-0 renal; -30.4% (active) in the experiment on COLO 205 colon; 7.35% (active) in the experiment on DU-145 prostate; 10.9% with K-562 leukemia. Further, the growth with MALME-3M melanoma is 53.7%; in the experiment on MDA-MB-231 breast it was 18.5%; with RXF 393 renal, 18.8%; in the experiment with SF-268 CNS it was 20.8%; with SF-295 CNS it was 3.58% (active); with SF-539 CNS, -13.8% (active). Besides, the results for the growth in the experiment on UACC-257 melanoma and in the experiment with M14 melanoma were 55.1% and 5.45% (active), respectively.
As for `CN(C)CCOc1nc2c3cc([N+](=O)[O-])ccc3nn2c2ccccc12`, the growth was 36.7% in the experiment with NCI-H23 lung; 65.3% in the experiment with NCI-H226 lung; 59.6% in the experiment with NCI-H322M lung; 30.2% in the experiment on HOP-62 NSCLC; 4.99% (active) in the experiment with NCI-H460 lung; 57.3% in the experiment on HOP-92 NSCLC. The growth in the experiment on NCI-H522 lung is 46.2%; with A549/ATCC NSCLC it was 12.7%; with 786-0 renal, 22.7%; with COLO 205 colon, 33.9%; with DU-145 prostate, 32.2%; in the experiment with K-562 leukemia, 26.3%. The growth was 52.4% in the experiment on MALME-3M melanoma; 66.4% in the experiment with MDA-MB-231 breast; 24.3% in the experiment on RXF 393 renal; 56.6% with SF-268 CNS; 9.28% (active) with SF-295 CNS; 51.6% in the experiment with SF-539 CNS. Besides, the figures for the growth in the experiment with UACC-257 melanoma and in the experiment on M14 melanoma were 78.9% and 47.3%, respectively.
`FC(F)(F)c1cccc(-c2nnn(Cc3cc(-c4cccc(Cl)c4)no3)n2)c1`: the growth is 102% in the experiment with NCI-H23 lung; 101% with NCI-H226 lung; 111% in the experiment with NCI-H322M lung; 108% in the experiment on HOP-62 NSCLC; 103% in the experiment on NCI-H460 lung; 100% in the experiment on HOP-92 NSCLC. Further, the growth in the experiment with NCI-H522 lung is 99.6%; with A549/ATCC NSCLC it was 100%; with 786-0 renal, 105%; in the experiment with COLO 205 colon, 112%; in the experiment with DU-145 prostate it was 113%; with K-562 leukemia, 113%. Further, the growth was 97.5% in the experiment on MALME-3M melanoma; 117% with MDA-MB-231 breast; 109% in the experiment with RXF 393 renal; 99.1% with SF-268 CNS; 111% with SF-295 CNS; 102% with SF-539 CNS. For the same molecule, the values for the growth with UACC-257 melanoma and in the experiment on M14 melanoma were 96.3% and 101%, respectively.
On to `CC(C)n1nc(-c2ccc3oc(N)nc3c2)c2c(N)ncnc21`, for which the growth is 2.3% (active) with NCI-H23 lung; -28.2% (active) with NCI-H226 lung; -7.33% (active) in the experiment on NCI-H322M lung; -25.5% (active) in the experiment on HOP-62 NSCLC; 5.28% (active) in the experiment with NCI-H460 lung; -40% (active) in the experiment with HOP-92 NSCLC. Further, the growth with NCI-H522 lung is 2.22% (active); in the experiment on A549/ATCC NSCLC it was -6.71% (active); in the experiment with 786-0 renal, -36.7% (active); in the experiment on COLO 205 colon it was -3% (active); with DU-145 prostate, 2.37% (active); in the experiment with K-562 leukemia, 18.3%. The growth in the experiment with MALME-3M melanoma was -40.7% (active); in the experiment on MDA-MB-231 breast, -15.1% (active); with RXF 393 renal, -43.1% (active); in the experiment on SF-268 CNS, -1.05% (active); in the experiment on SF-295 CNS it was -50.9% (active); in the experiment with SF-539 CNS, -43.7% (active). Moreover, the growth in the experiment on UACC-257 melanoma was -27.8% (active); in the experiment with M14 melanoma it was -18.8% (active).
For `Cc1cc(=O)oc2cc(Oc3nc(-c4ccccc4)cn4c(-c5ccccc5)cnc34)ccc12`, the growth in the experiment with NCI-H23 lung was 62.4%; with NCI-H226 lung, 44.6%; with NCI-H322M lung, 86%; in the experiment on HOP-62 NSCLC it was 68.7%; in the experiment on NCI-H460 lung, 64%; in the experiment on HOP-92 NSCLC, 22.4%. In addition, the growth in the experiment with NCI-H522 lung was 47.1%; with A549/ATCC NSCLC, 56.1%; in the experiment with 786-0 renal, 67.3%; in the experiment on COLO 205 colon it was 70.5%; with DU-145 prostate, 68%; with K-562 leukemia, 61.8%. For the same molecule, the growth was -9.77% (active) in the experiment with MALME-3M melanoma; 50.4% with MDA-MB-231 breast; 28.3% with RXF 393 renal; 64.4% in the experiment with SF-268 CNS; 54.2% in the experiment with SF-295 CNS; 54.6% in the experiment with SF-539 CNS. The growth in the experiment on UACC-257 melanoma was 65.7%; in the experiment on M14 melanoma, 67.7%.
Consider `c1ccc2[nH]c(-c3ccc(-c4nccc5c4[nH]c4ccccc45)cc3)nc2c1`, for which the growth with NCI-H23 lung is 69.1%; in the experiment with NCI-H226 lung it was 77.4%; with NCI-H322M lung, 58.7%; in the experiment on HOP-62 NSCLC, 86.1%; in the experiment with NCI-H460 lung, 42.9%; in the experiment with HOP-92 NSCLC it was 92.4%. Besides, the growth was 27.3% with NCI-H522 lung; 45.7% in the experiment with A549/ATCC NSCLC; 2.97% (active) with 786-0 renal; 44.9% with COLO 205 colon; 67.4% in the experiment with DU-145 prostate; 3.52% (active) with K-562 leukemia. Besides, the growth in the experiment on MALME-3M melanoma was 90.4%; with MDA-MB-231 breast it was 30.2%; with RXF 393 renal, 44.6%; with SF-268 CNS it was 52.3%; with SF-295 CNS, 75.1%; with SF-539 CNS it was -40.4% (active). Besides, the growth with UACC-257 melanoma is 81.8%; in the experiment on M14 melanoma, 72.8%.
